Experimental data published in the antibiotic and cytotoxicity screens of Wong et al. (2023).
The campaign covered roughly 39,000 compounds. About 1,500 (3.8%) were called active. Many of the other results were omitted from the sample, so actives are more common in it than they were.

test system: HSkMC (human skeletal muscle cells); test: cytotoxicity call (relative viability < 0.9); conditions: 10 µM

Compound	cytotoxicity call
C[C@@H]1CN([C@@H](C)CO)C(=O)c2cccc(NC(=O)c3ccc(-c4nccs4)cc3)c2O[C@H]1CN(C)Cc1ccc(C(F)(F)F)cc1	inactive
C[C@@H]1CN([C@H](C)CO)C(=O)c2cc(NS(=O)(=O)c3ccc(F)cc3)ccc2O[C@H]1CN(C)Cc1ccc(-c2ccccc2)cc1	inactive
Cc1noc(C)c1S(=O)(=O)N(C)C[C@@H]1OCCCC[C@H](C)Oc2ccc(NC(=O)Nc3ccccc3)cc2C(=O)N([C@H](C)CO)C[C@H]1C	active
CN1C2=CC(=O)/C(=N\NC(N)=O)C=C2C[C@H]1S(=O)(=O)O	inactive
Cc1noc(C)c1NC(=O)Nc1ccc2c(c1)C(=O)N([C@H](C)CO)C[C@H](C)[C@H](CN(C)Cc1ccncc1)OCCCC[C@@H](C)O2	inactive
C[C@@H]1CN([C@H](C)CO)C(=O)c2cc(N(C)C)ccc2O[C@@H](C)CCCCO[C@H]1CN(C)C(=O)Nc1cccc2ccccc12	inactive
C[C@H](NC(=O)C[C@@H]1C[C@@H]2c3cc(NC(=O)Nc4ccc(C(F)(F)F)cc4)ccc3O[C@@H]2[C@@H](CO)O1)c1ccccc1	inactive
C[C@H]1CN([C@@H](C)CO)C(=O)Cc2cc(NC(=O)Nc3ccc(Cl)c(Cl)c3)ccc2O[C@H]1CN(C)S(=O)(=O)c1ccc(Cl)cc1	active
Cc1ccc(S(=O)(=O)Nc2ccc3c(c2)C(=O)N([C@@H](C)CO)C[C@@H](C)[C@@H](CN(C)Cc2ccc(C(F)(F)F)cc2)O3)cc1	inactive
COc1ccc(NC(=O)Nc2ccc3c(c2)C(=O)N([C@@H](C)CO)C[C@H](C)[C@@H](CN(C)C(=O)Cc2ccccc2)OCCCC[C@@H](C)O3)cc1	inactive
COc1ccc(NC(=O)Nc2ccc3c(c2)C(=O)N([C@H](C)CO)C[C@@H](C)[C@H](CN(C)C(=O)Nc2cccc4ccccc24)O3)cc1	inactive
C[C@@H]1CN([C@@H](C)CO)C(=O)c2cc(NC(=O)Nc3ccc(C(F)(F)F)cc3)ccc2O[C@H]1CN(C)Cc1ccc(C(=O)Nc2ccccc2N)cc1	inactive
C[C@@H]1CCCCO[C@@H](CN(C)C(=O)Cc2ccccc2)[C@@H](C)CN([C@@H](C)CO)C(=O)c2cc(NS(=O)(=O)c3ccc(F)cc3)ccc2O1	inactive
C[C@H](CO)N1C[C@H](C)[C@@H](CN(C)C(=O)c2ccccn2)Oc2cc(C#Cc3ccc(F)cc3)ccc2S1(=O)=O	inactive
C[C@@H]1CN([C@H](C)CO)C(=O)Cc2cc(NS(=O)(=O)c3ccccc3)ccc2O[C@@H]1CN(C)Cc1ccc(Oc2ccccc2)cc1	active
CO[C@@H]1CN(C)C(=O)c2ccc(NC(=O)NC(C)C)cc2OC[C@@H](C)N(Cc2ccc(-c3ccccn3)cc2)C[C@H]1C	inactive
CN(C)CCCNC(=O)C[C@@H]1CC[C@H]2[C@H](COc3ccc(NC(=O)NC4CCCC4)cc3C(=O)N2C)O1	inactive
C[C@H](CO)N1C[C@H](C)[C@@H](CN(C)C(=O)Nc2ccccc2)Oc2ccc(NC(=O)Nc3ccc(C(F)(F)F)cc3)cc2CC1=O	inactive
COc1ccccc1CN(C)C[C@H]1OCc2ccccc2-c2c(n(C)c3ccccc23)C(=O)N([C@H](C)CO)C[C@H]1C	inactive
O=C(O)Cc1cccc(OCCCN(Cc2cccc(C(F)(F)F)c2Cl)CC(c2ccccc2)c2ccccc2)c1	inactive
C=CCNC(=O)[C@@H]1[C@H]2C(=O)O[C@H](c3ccccc3)[C@H](c3ccccc3)N2[C@H](c2ccccc2OCCO)[C@@]12C(=O)Nc1ccc(C#CC3=CCCCC3)cc12	active
C[C@H]1CN([C@@H](C)CO)S(=O)(=O)c2ccc(C#Cc3ccncc3)cc2O[C@H]1CN(C)C(=O)C1CCOCC1	inactive

Compound	cytotoxicity call
O=C(NCCN1CCOCC1)c1cccs1	inactive
COC(=O)[C@H](Cc1ccc(-n2cc(-c3cccc(/C=C/C(=O)NO)c3)nn2)cc1)N1CC2=C[C@H]([C@@H](O)Cc3ccccc3)n3c(=O)n(C)c(=O)n3[C@@H]2[C@@H](C2CC2)O1	inactive
CC(C)(C(=O)O)c1ccc(C(O)CCCN2CCC(C(O)(c3ccccc3)c3ccccc3)CC2)cc1.Cl (stereo not drawn)	inactive
C[C@@H]1CN([C@@H](C)CO)C(=O)c2cc(NS(=O)(=O)c3ccc(Cl)cc3)ccc2O[C@H]1CN(C)Cc1ccc(Oc2ccccc2)cc1	inactive
COc1ccc(NC(=O)Nc2ccc3c(c2)CC(=O)N([C@@H](C)CO)C[C@@H](C)[C@@H](CN(C)Cc2ccc(Cl)c(Cl)c2)O3)cc1	inactive
CC(C)(C)CC(C)(C)c1ccc(O)c(Cc2ccc(Cl)cc2Cl)c1	active
O=C(C[C@H]1CC[C@H]2[C@@H](COC[C@@H](O)CN2C(=O)c2ccc3c(c2)OCO3)O1)NCCN1CCCC1	inactive
C[C@H]1CCCCO[C@H](CN(C)Cc2ccc(C(F)(F)F)cc2)[C@@H](C)CN([C@@H](C)CO)C(=O)c2cc(NC(=O)C3CCCCC3)ccc2O1	inactive
C[C@H](CO)N1C[C@H](C)[C@H](CN(C)Cc2ccc(C(=O)Nc3ccccc3N)cc2)Oc2ccc(NC(=O)Cc3cn(C)c4ccccc34)cc2C1=O	inactive
C[C@@H]1CN([C@H](C)CO)C(=O)c2cccc(NC(=O)Nc3ccc(C(F)(F)F)cc3)c2O[C@@H]1CN(C)CC1CCCCC1	active
COc1ccc(S(=O)(=O)Nc2ccc3c(c2)C(=O)N([C@@H](C)CO)C[C@H](C)[C@@H](CN(C)C(=O)c2ccccc2)OCCCC[C@H](C)O3)cc1	inactive
CCCNC(=O)C[C@H]1CC[C@H]2[C@@H](COc3ccc(NS(=O)(=O)c4ccccc4C)cc3C(=O)N2C)O1	inactive
Cc1cc(OCc2nnc(SC3CCCC3)n2-c2cccnc2)ccc1-c1ccc(S(C)(=O)=O)cc1	active
C[C@@H]1O[C@@H](O[C@@H]2CC[C@@]3(C)[C@@H](CC[C@]4(C)[C@@H]3CC=C3[C@@H]5CC(C)(C)CC[C@]5(C(=O)O[C@@H]5O[C@H](CO[C@@H]6O[C@H](CO)[C@@H](O)[C@H](O)[C@H]6O)[C@@H](O)[C@H](O)[C@H]5O)CC[C@]34C)[C@]2(C)CO)[C@H](O)[C@H](O[C@@H]2OC[C@@H](O)[C@H](O)[C@H]2O)[C@H]1O	inactive
Cc1ccc(S(=O)(=O)Nc2ccc3c(c2)CC(=O)N([C@H](C)CO)C[C@@H](C)[C@@H](CN(C)Cc2ccc(Cl)c(Cl)c2)O3)cc1	active
C[C@H]1CN([C@@H](C)CO)C(=O)c2cccc(NC(=O)Nc3cccc4ccccc34)c2O[C@H]1CN(C)C(=O)NC1CCCCC1	inactive
COc1ccc(S(=O)(=O)N(C)C[C@H]2OCCCC[C@@H](C)Oc3ccc(NC(=O)c4ccccc4)cc3C(=O)N([C@H](C)CO)C[C@@H]2C)cc1	inactive
C[C@@H]1CN([C@H](C)CO)C(=O)Cc2cc(NC(=O)c3ccncc3)ccc2O[C@H]1CN(C)Cc1ccc2c(c1)OCO2	inactive
Cc1noc(C)c1NC(=O)N[C@H]1CC[C@@H](CC(=O)N2CCN(C)CC2)O[C@@H]1CO	inactive
C[C@@H]1CN([C@@H](C)CO)C(=O)c2cccc(NC(=O)Nc3ccc(C(F)(F)F)cc3)c2O[C@H]1CN(C)Cc1ccc(C(F)(F)F)cc1	inactive
COc1ccc(NC(=O)Nc2ccc3c(c2)C(=O)N([C@H](C)CO)C[C@H](C)[C@H](CN(C)Cc2ccc(C(F)(F)F)cc2)O3)cc1	inactive
